Where “and” joins values, the source holds several entries; their conditions need not be identical. Identical values can stand only once.

The first assay is described as follows: qHTS profiling for inhibitors of Plasmodium falciparum (HB3) proliferation (AID 743324).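 Also: 100% = DMSO vehicle wells and 0% = artemisinin-treated control wells.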 As to conditions: Plasmodium falciparum HB3 blood-stage proliferation; at 28.7 µM (top of the series). An outline of the steps: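 SYBR Green fluorescence (485 ex/535 em) of lysed cultures, incubated overnight at room temperature in the dark, quantifies parasite DNA. Infected erythrocytes at 0.3% parasitemia and 2.5% hematocrit were exposed 72 h; values normalized to DMSO and 0.29 uM artemisinin controls.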
Consider `CC(C)C[C@H](NC(=O)[C@H](CCc1ccccc1)NC(=O)CN1CCOCC1)C(=O)N[C@@H](Cc1ccccc1)C(=O)N[C@@H](CC(C)C)C(=O)[C@@]1(C)CO1`, for which the remaining proliferation (% of control), lower = more inhibition was 0.46%.

`O=C(O)c1cn(C2CC2)c2cc(N3CCNCC3)c(F)cc2c1=O` displayed a remaining proliferation (% of control), lower = more inhibition of 92.1%. In turn, `CC1=CC(=O)c2ccccc2C1=O` gave a remaining proliferation (% of control), lower = more inhibition of 4.17%. Take `CNC(=O)c1cc(Oc2ccc(NC(=O)Nc3ccc(Cl)c(C(F)(F)F)c3)cc2)ccn1`: the remaining proliferation (% of control), lower = more inhibition is 3.29% and 1.23%.

A further assay is described as follows: qHTS profiling of the MIPE4 collection as inhibitors of Plasmodium falciparum (3D7) proliferation (AID 743344).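 Also: scaled between DMSO vehicle wells and 0.29 µM artemisinin as full inhibition.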 The note with it: P. falciparum 3D7 in erythrocytes, SYBR Green DNA fluorescence, 72 h; at 28.5 µM (top of the series) unless noted. An outline of the steps:
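Parasite DNA was quantified by SYBR Green I fluorescence (ex 485, em 535 nm) after overnight lysis in saponin/Triton buffer at room temperature. Cultures at 0.3% parasitemia and 2.5% hematocrit were first exposed to compound for 72 h at 37 C; signals were normalised to artemisinin (0.29 uM) and vehicle wells.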
A general note: In qHTS, concentration-response curves come from the screen itself.
Consider `COC(c1ccccc1)(c1ccccc1)[C@H](Oc1nc(C)cc(C)n1)C(=O)O`, for which the parasite growth, % of DMSO control came to 102%.

Take `NC1(c2ccc(-c3nc4ccn5c(=O)[nH]nc5c4cc3-c3ccccc3)cc2)CCC1`: the parasite growth, % of DMSO control turned out to be 5.65%.

For `COc1cc2c(Nc3ccc(Br)cc3F)ncnc2cc1OCC1CCN(C)CC1`, the parasite growth, % of DMSO control came to 5.79%. With `C#CCN[C@@H]1CCc2ccccc21`, the parasite growth, % of DMSO control turned out to be 95.8%. As for `Cc1cccc(Nc2ccncc2S(=O)(=O)NC(=O)NC(C)C)c1`, the parasite growth, % of DMSO control worked out at 93.3%. On to `CC(C)C[C@H](NC(=O)[C@H](CCc1ccccc1)NC(=O)CN1CCOCC1)C(=O)N[C@@H](Cc1ccccc1)C(=O)N[C@@H](CC(C)C)C(=O)[C@@]1(C)CO1`, for which the parasite growth, % of DMSO control amounted to 5.1%. As for `O=C(O)c1cn(C2CC2)c2cc(N3CCNCC3)c(F)cc2c1=O`, the parasite growth, % of DMSO control was 75.2%.

Consider `CCC(C)(C)c1ccc(CC(C)CN2C[C@@H](C)O[C@@H](C)C2)cc1` (some centres not stated), for which the parasite growth, % of DMSO control worked out at 17.4%. The compound `CC(C)OC(=O)C(C(=O)OC(C)C)=C1SC=CS1` displayed a parasite growth, % of DMSO control of 89%. `CC1=CC(=O)c2ccccc2C1=O` displayed a parasite growth, % of DMSO control of 40.3%.

`Nc1nc(=S)c2[nH]cnc2[nH]1` registered a parasite growth, % of DMSO control of 93.4%. Still for that read-out and setting: the figure for `COC(=O)Nc1nc2ccc(Sc3ccccc3)cc2[nH]1` is 75.4%; for `N[C@@H](C(=O)N[C@@H]1C(=O)N2C(C(=O)O)=C(Cl)CS[C@H]12)c1ccccc1` it is 80.9%.

For the origin of these results see PubChem BioAssay (NCATS).
